{
  "source": "the supplement of paper PMC11001985",
  "data": [
    {"compound": "C#CCNC(=O)CCSSCCC(=O)NCCc1ccc(C=O)c(C=O)c1", "experiment": "lysine labeling ratio R10:1 (500 µM / 50 µM probe), SILAC-ABPP in living cells; higher = lower intrinsic lysine reactivity toward the probe, active = 2 or less", "details": "HeLa; probe concentrations 500 vs 50 µM", "summary_of_the_method": "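Each lysine carries an R value: the filtered median of MS1 peptide ratios of high probe to low probe, with the median then taken over forward and reverse replicates. These came from living SILAC light and heavy HeLa cells in PBS at room temperature labelled with an alkyne-tagged, disulfide-linked lysine probe at 500 µM or 50 µM, in forward and reverse swaps. The lysates were mixed, clicked to biotin-azide, trypsin-digested, captured on neutravidin, released by DTT, alkylated and run by LC-MS/MS on a TIMS-TOF Pro. The highest value allowed is 20.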", "values": [
      {"target": "HSPA8 (lysine site: K531) (UniProt P11142)", "sequence (P11142 whole entry, looked up)": "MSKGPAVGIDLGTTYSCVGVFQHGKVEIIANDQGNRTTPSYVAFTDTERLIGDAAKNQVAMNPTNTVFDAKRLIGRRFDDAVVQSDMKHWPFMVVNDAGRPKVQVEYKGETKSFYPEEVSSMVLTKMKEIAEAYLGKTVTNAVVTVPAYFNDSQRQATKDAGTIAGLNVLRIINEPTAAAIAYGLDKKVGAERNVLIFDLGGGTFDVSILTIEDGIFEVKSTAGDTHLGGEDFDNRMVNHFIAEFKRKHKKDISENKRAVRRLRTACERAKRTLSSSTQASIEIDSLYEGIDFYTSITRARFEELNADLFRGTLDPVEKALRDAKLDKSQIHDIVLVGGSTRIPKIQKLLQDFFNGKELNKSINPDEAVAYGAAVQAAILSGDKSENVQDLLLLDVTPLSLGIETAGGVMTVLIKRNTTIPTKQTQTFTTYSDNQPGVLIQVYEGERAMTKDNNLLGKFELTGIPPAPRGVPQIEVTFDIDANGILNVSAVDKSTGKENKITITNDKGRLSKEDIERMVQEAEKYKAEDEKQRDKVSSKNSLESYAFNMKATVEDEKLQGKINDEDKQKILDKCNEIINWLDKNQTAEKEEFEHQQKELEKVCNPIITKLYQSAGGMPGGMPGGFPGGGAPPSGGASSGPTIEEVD", "lysine labeling ratio R10:1": "3.46 (inactive)"},
      {"target": "UniProt Q9Y653 (lysine site: K49)", "lysine labeling ratio R10:1": "1.54 (active)"},
      {"target": "CCT7 (lysine site: K320) (UniProt Q99832)", "lysine labeling ratio R10:1": "2.53 (inactive)"},
      {"target": "KTN1 (lysine site: K543) (UniProt Q86UP2)", "lysine labeling ratio R10:1": "5.74 (inactive)"},
      {"target": "RPS3 (lysine site: K62) (UniProt P23396)", "lysine labeling ratio R10:1": "3.22 (inactive)"},
      {"target": "TLN1 (lysine site: K149) (UniProt Q9Y490)", "lysine labeling ratio R10:1": "1.5 (active)"},
      {"target": "SPTBN1 (lysine site: K1878) (UniProt Q01082)", "sequence (Q01082 whole entry)": "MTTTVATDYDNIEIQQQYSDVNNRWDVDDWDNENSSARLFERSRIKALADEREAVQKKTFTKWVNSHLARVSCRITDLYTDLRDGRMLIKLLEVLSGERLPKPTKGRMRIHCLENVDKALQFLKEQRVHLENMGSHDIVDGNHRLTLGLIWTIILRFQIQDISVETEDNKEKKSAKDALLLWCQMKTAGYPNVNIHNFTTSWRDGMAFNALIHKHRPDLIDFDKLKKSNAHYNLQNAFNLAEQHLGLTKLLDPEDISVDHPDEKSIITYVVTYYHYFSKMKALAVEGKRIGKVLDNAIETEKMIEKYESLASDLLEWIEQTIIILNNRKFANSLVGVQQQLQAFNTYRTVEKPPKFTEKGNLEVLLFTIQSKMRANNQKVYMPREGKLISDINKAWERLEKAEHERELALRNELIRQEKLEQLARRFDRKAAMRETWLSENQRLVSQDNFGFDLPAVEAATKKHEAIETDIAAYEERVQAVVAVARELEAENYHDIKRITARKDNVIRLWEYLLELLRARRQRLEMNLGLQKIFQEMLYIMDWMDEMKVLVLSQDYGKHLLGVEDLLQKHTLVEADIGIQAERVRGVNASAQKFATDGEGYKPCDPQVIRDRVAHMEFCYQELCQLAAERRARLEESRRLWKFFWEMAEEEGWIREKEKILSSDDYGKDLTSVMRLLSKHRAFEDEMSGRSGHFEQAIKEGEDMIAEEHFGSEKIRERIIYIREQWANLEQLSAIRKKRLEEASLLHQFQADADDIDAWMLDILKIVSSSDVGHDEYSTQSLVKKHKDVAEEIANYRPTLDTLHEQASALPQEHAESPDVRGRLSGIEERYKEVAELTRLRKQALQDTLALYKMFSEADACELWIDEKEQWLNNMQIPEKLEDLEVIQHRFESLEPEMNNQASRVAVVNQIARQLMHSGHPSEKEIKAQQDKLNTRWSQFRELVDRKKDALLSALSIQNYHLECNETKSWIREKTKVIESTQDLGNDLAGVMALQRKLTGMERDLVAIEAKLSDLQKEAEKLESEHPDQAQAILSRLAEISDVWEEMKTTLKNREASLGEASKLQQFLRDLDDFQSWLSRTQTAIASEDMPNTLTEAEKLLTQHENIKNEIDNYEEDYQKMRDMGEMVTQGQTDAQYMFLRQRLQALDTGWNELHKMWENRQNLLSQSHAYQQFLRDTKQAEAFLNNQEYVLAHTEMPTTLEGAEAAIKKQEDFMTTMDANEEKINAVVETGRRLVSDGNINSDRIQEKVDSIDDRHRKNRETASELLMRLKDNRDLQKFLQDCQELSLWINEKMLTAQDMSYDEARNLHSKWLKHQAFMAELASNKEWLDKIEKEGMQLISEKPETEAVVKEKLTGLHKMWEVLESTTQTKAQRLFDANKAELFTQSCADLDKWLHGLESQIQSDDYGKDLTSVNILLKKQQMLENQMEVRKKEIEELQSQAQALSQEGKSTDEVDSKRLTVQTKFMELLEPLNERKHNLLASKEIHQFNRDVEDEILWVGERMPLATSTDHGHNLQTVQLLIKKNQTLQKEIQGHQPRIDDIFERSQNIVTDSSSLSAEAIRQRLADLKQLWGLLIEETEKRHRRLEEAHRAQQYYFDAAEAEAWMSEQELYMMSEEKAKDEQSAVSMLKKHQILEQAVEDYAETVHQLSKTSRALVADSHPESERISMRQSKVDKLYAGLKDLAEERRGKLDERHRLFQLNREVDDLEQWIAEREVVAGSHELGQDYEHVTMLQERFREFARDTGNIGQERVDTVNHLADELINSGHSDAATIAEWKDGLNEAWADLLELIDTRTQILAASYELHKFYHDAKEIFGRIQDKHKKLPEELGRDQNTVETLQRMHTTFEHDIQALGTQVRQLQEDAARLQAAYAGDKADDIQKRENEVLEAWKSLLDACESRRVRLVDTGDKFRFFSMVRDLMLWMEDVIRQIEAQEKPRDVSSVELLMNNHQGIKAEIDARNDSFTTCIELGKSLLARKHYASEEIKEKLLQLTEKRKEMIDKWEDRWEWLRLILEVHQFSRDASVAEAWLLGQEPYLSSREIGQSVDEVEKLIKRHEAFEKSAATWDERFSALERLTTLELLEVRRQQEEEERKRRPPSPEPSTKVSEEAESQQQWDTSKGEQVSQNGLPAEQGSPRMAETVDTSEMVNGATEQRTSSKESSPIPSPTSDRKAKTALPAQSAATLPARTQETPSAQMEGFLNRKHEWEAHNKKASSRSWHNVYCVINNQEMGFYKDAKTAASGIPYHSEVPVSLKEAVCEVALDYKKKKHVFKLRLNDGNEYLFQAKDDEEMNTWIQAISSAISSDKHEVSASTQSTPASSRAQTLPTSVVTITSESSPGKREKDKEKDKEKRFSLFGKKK", "lysine labeling ratio R10:1": "4.5 (inactive)"},
      {"target": "ITGA3 (lysine site: K100) (UniProt P26006)", "lysine labeling ratio R10:1": "2.42 (inactive)"},
      {"target": "PLS3 (lysine site: K346) (UniProt P13797)", "lysine labeling ratio R10:1": "0.842 (active)"},
      {"target": "CSRP1 (lysine site: K178) (UniProt P21291)", "lysine labeling ratio R10:1": "0.76 (active)"},
      {"target": "UniProt Q12884 (lysine site: K591)", "lysine labeling ratio R10:1": "1.95 (active)"},
      {"target": "HSPD1 (lysine site: K301) (UniProt P10809)", "lysine labeling ratio R10:1": "2.58 (inactive)"},
      {"target": "ENO1 (lysine site: K126) (UniProt P06733)", "lysine labeling ratio R10:1": "3.29 (inactive)"},
      {"target": "UniProt P21589 (lysine site: K478)", "lysine labeling ratio R10:1": "1.17 (active)"},
      {"target": "DDX5 (lysine site: K523) (UniProt P17844)", "lysine labeling ratio R10:1": "4.4 (inactive)"},
      {"target": "EGFR (lysine site: K293) (UniProt P00533)", "lysine labeling ratio R10:1": "3.59 (inactive)"},
      {"target": "G6PD (lysine site: K360) (UniProt P11413)", "lysine labeling ratio R10:1": "2.07 (inactive)"},
      {"target": "LAMC1 (lysine site: K1329) (UniProt P11047)", "lysine labeling ratio R10:1": "1.2 (active)"},
      {"target": "UniProt P04626 (lysine site: K200)", "lysine labeling ratio R10:1": "6.23 (inactive)"},
      {"target": "ROBO1 (lysine site: K237) (UniProt Q9Y6N7)", "lysine labeling ratio R10:1": "3.22 (inactive)"},
      {"target": "GANAB (lysine site: K191) (UniProt Q14697)", "lysine labeling ratio R10:1": "4.19 (inactive)"},
      {"target": "TALDO1 (lysine site: K321) (UniProt P37837)", "lysine labeling ratio R10:1": "0.79 (active)"},
      {"target": "HSP90B1 (lysine site: K97) (UniProt P14625)", "lysine labeling ratio R10:1": "5.42 (inactive)"},
      {"target": "IGF1R (lysine site: K709) (UniProt P08069)", "lysine labeling ratio R10:1": "4.79 (inactive)"},
      {"target": "SPTBN1 (lysine site: K1684) (UniProt Q01082)", "lysine labeling ratio R10:1": "1.83 (active)"},
      {"target": "LDLR (lysine site: K783) (UniProt P01130)", "lysine labeling ratio R10:1": "3.22 (inactive)"},
      {"target": "A2M (lysine site: K115) (UniProt P01023)", "lysine labeling ratio R10:1": "0.757 (active)"},
      {"target": "FAT1 (lysine site: K1542) (UniProt Q14517)", "lysine labeling ratio R10:1": "2.78 (inactive)"},
      {"target": "ADAM9 (lysine site: K368) (UniProt Q13443)", "sequence (Q13443 whole entry)": "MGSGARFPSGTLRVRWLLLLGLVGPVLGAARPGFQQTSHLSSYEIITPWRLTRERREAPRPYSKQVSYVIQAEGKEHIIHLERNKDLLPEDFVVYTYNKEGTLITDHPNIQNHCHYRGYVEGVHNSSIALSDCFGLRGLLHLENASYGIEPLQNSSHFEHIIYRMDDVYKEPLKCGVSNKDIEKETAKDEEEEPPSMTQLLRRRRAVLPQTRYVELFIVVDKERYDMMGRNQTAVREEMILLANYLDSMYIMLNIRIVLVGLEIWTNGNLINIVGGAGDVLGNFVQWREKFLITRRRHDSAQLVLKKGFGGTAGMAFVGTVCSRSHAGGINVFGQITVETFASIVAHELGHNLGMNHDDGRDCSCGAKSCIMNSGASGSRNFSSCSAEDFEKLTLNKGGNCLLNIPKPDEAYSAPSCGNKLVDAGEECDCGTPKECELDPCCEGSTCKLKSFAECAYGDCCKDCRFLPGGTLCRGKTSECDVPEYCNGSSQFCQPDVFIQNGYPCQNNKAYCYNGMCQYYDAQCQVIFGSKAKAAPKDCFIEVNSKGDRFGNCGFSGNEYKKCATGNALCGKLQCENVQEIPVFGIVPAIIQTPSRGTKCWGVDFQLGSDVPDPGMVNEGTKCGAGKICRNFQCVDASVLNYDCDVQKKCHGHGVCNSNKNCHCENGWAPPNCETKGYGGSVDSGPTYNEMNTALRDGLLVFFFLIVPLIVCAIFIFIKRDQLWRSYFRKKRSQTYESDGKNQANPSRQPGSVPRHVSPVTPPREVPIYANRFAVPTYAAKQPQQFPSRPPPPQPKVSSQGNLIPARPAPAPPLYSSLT", "lysine labeling ratio R10:1": "3.66 (inactive)"},
      {"target": "RPL4 (lysine site: K182) (UniProt P36578)", "lysine labeling ratio R10:1": "1.85 (active)"},
      {"target": "LNPEP (lysine site: K726) (UniProt Q9UIQ6)", "lysine labeling ratio R10:1": "0.91 (active)"},
      {"target": "HSPA8 (lysine site: K159) (UniProt P11142)", "lysine labeling ratio R10:1": "5.07 (inactive)"},
      {"target": "EPHA2 (lysine site: K441) (UniProt P29317)", "sequence (P29317 whole entry)": "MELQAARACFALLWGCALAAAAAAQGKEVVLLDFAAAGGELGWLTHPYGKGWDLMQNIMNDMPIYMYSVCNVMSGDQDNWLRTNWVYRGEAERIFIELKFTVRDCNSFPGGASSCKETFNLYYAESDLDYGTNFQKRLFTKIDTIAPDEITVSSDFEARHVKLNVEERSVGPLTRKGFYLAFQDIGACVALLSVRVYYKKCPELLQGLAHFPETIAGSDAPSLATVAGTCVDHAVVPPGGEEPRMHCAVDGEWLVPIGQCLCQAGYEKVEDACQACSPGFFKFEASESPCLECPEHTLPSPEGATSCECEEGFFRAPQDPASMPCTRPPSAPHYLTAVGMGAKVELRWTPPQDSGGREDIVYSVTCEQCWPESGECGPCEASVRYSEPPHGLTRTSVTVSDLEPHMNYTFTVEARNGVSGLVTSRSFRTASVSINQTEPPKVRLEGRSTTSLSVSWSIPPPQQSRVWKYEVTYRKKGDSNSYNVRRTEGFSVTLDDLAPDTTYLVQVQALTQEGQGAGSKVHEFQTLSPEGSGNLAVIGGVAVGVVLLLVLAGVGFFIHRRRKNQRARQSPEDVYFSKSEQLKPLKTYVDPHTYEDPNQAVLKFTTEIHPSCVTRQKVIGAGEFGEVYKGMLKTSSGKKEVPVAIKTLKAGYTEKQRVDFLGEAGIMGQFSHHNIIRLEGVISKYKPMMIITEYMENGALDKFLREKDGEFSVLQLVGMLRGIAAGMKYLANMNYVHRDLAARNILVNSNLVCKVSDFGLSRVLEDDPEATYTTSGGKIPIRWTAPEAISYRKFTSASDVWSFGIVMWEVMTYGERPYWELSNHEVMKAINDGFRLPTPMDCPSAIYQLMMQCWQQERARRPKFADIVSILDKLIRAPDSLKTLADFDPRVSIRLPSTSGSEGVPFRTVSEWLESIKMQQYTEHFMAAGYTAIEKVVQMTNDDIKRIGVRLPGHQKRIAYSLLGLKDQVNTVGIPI", "lysine labeling ratio R10:1": "7.45 (inactive)"},
      {"target": "EPHA2 (lysine site: K468) (UniProt P29317)", "lysine labeling ratio R10:1": "3.11 (inactive)"},
      {"target": "FN1 (lysine site: K2354) (UniProt P02751)", "lysine labeling ratio R10:1": "6.78 (inactive)"},
      {"target": "PPIC (lysine site: K49) (UniProt P45877)", "sequence (P45877 whole entry)": "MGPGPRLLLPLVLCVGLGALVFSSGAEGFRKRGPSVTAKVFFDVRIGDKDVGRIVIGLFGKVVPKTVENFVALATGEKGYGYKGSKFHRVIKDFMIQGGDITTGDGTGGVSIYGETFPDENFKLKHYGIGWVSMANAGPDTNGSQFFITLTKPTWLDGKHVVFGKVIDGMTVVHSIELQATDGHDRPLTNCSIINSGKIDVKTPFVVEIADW", "lysine labeling ratio R10:1": "1.58 (active)"},
      {"target": "P4HB (lysine site: K71) (UniProt P07237)", "lysine labeling ratio R10:1": "7.22 (inactive)"},
      {"target": "MCAM (lysine site: K182) (UniProt P43121)", "lysine labeling ratio R10:1": "3.4 (inactive)"},
      {"target": "AHCY (lysine site: K204) (UniProt P23526)", "lysine labeling ratio R10:1": "1.25 (active)"},
      {"target": "UniProt Q15149 (lysine site: K2318)", "lysine labeling ratio R10:1": "4.26 (inactive)"}
    ]}
  ]
}
